Assay results as given in PubChem BioAssay (EPA / NIEHS).
Active and inactive are the calls of the source. Rule for the calls: active = hit-call score of the fitted dose curve at least 0.9, where 1 is the maximum; inactive = score below 0.9.

Test: APR_HepG2_p53Act_72hr: Apredica 72-hour HepG2 Assay for p53 Activation (AID 2282923);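 note: average cellular p53 protein immunofluorescence intensity in HepG2 cells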
Settings: high-content imaging, actives raise or lower the signal
Method: APR_HepG2_72hr is a cell-based, multiplexed-readout assay that uses HepG2, a human liver cell line, with measurements taken at 72 hours after chemical dosing in a 384-well plate.APR_HepG2_p53Act_72hr is one of 10 assay component(s) measured or calculated from the APR_HepG2_72hr assay. It is designed to make measurements of dna content, a form of viability reporter, as detected with fluorescence intensity signals by HCS Fluorescent Imaging technology.Data from the assay component APR_HepG2_p53Act_72hr was analyzed into 1 assay endpoint. This assay endpoint, APR_HepG2_p53Act_72hr, was analyzed with bidirectional fitting relative to DMSO as the negative control and baseline of activity. Using a type of viability reporter, measures of protein for gain or loss-of-signal activity can be used to understand the signaling at the pathway-level as they relate to the gene TP53. Furthermore, this assay endpoint can be referred to as a primary readout, because this assay has produced multiple assay endpoints where this one serves a signaling function. To generalize the intended target to other relatable targets, this assay endpoint is annotated to the dna binding intended target family, where the subfamily is tumor suppressor.
Cells were treated with dimethyl sulfoxide (DMSO) as a solvent control at a final concentration of 0.5% v/v or with compounds in DMSO with a resulting final DMSO concentration of 0.5% v/v. Compound treatment was done at concentrations of 0.39, 0.78, 1.56, 3.12, 6.24, 12.5, 25, 50, 100, and 200 uM in duplicate on each plate. Cells were treated with compounds for 1, 24, or 72 hr. Carbonyl […] m-chloro-phenylhydrazone (CCCP) and taxol were used as positive controls for mitochondrial function and cytoskeletal stability, respectively; DMSO served as the negative control for this experiment. Cells were fixed by the direct addition of 50 uL formaldehyde in Hank's Balanced Salt Solution (HBSS) to a final concentration of 3.7%. After incubation in the fixation medium for 30 min at room temperature (293-298 K), cells were rinsed twice with HBSS and treated with cell permeabilization buffer (16 uL of 0.5% Triton X-100) for 10 min at room temperature (293-298 K) before labeling. For mitochondrial membrane potential and mitochondrial measurements, pre-fixed cells were incubated with 50 uL of MitoTracker Red CMXRos (Invitrogen) at a concentration of 250 nM for 30 min before fixation. In the remaining cases, post-fixed cells were labeled by incubation with a multiplexed mixture of primary antibodies in HBSS for 60 min at room temperature (293-298 K) to detect immunoreactivity of c-Jun (1:500), phospho-histone H3 (1:100), phospho-histone H2A.x (1:200), p53 (1:400), alpha-tubulin (1:200) and Hoechst 33342 (2 ug/mL). Cells were labeled for multiplexed imaging on two separate plates: a) Hoechst 33342, MitoTracker Red, phospho-histone H3, and alpha-tubulin, and b) Hoechst 33342, phospho-histone H2A.x, and c-Jun. A final rinse with HBSS (50 uL) was performed before analysis. The primary and secondary antibodies for the proteins were phospho-histone H3 (rabbit anti-phospho-histone H3 and FITC-donkey anti-rabbit IgG), phospho-histone H2A.x (mouse anti-phospho-histone H2A.x and FITC-donkey anti-mouse IgG), c-Jun (rabbit anti-phospho-c-Jun and Cy3-donkey anti-rabbit IgG), p53 (sheep anti-p53 and Cy5-donkey anti-sheep IgG), alpha-tubulin (mouse anti-alpha-tubulin and Cy5-donkey anti-mouse IgG). These antibodies are available as the CellCiphr HepG2 assay kit (Millipore).Digital images of each well were captured using a Cellomics ArrayScan VTI (Thermo Scientific Cellomics) (0.8 NA objective, 0.63x optical coupler, and XF-93 filter set) at 20x magnification. The images were acquired using the autofocus feature of the ArrayScan instrument, which entails the following steps. First, the camera focuses on channel 1 (Hoechst 33342), where nuclei are identified. Second, a Z offset of 1 um is used for capturing mitochondria (MitoTracker Red). […]
For `Cc1cccc([N+](=O)[O-])c1C`, the outcome was “inactive”. For `NCC1(Cc2noc(=O)[nH]2)CCCCC1`, the outcome was “inactive”. In the case of `Cc1cccc(C)c1O`, the outcome is reported as “inactive”. For `O=C(O)Cc1ccccc1Nc1c(Cl)cccc1Cl`, the outcome was “inactive”. With `C1CCC(SSC2CCCCC2)CC1` the AC50 was 148 µM (active). For `Cc1ccc(C)c(O)c1C`, the AC50 was 16.9 µM (active). In the case of `Oc1ccc2c(c1)OC[C@@H](N1CCC(O)(c3ccc(F)cc3)CC1)[C@H]2O`, the outcome is reported as “inactive”. In the case of `CN[C@H]1CC[C@@H](c2ccc(Cl)c(Cl)c2)c2ccc(S(N)(=O)=O)cc21`, the outcome is reported as “inactive”. In the case of `Nc1ccc(S(=O)(=O)c2ccc(N)cc2)cc1`, the outcome is reported as “inactive”. With `COc1ccc2c(c1)c(CC(=O)O)c(C)n2C(=O)c1ccc(Cl)cc1` the outcome was “inactive”. In the case of `CNCc1cc(F)ccc1Oc1ccc(Cl)c(Cl)c1`, the AC50 is reported as 63 µM (active). In the case of `Cc1ccc(Cl)cc1`, the outcome is reported as “inactive”. With `NS(=O)(=O)c1cc2c(cc1Cl)NCNS2(=O)=O` the outcome was “inactive”. In the case of `COc1cc(S(=O)(=O)O)c(C)cc1N=Nc1c(O)ccc2cc(S(=O)(=O)O)ccc12`, the outcome is reported as “inactive”. For `COC(=O)c1ccc(O)cc1`, the outcome was “inactive”. In the case of `C[Si]1(C)O[Si](C)(C)O[Si](C)(C)O[Si](C)(C)O1`, the outcome is reported as “inactive”. With `CC1(C)NC(=O)NC1=O` the outcome was “inactive”. In the case of `O=c1[nH]cc(F)c(=O)[nH]1`, the outcome is reported as “inactive”. With `Nc1nc(N)c2nc(CNc3ccc(C(=O)N[C@@H](CCC(=O)O)C(=O)O)cc3)cnc2n1` the outcome was “inactive”. With `Cc1c(C(=O)O)c(O)cc2c1C(=O)c1c(O)c([C@@H]3O[C@H](CO)[C@@H](O)[C@H](O)[C@H]3O)c(O)c(O)c1C2=O` the outcome was “inactive”. For `CC1=C(/C=C/C(C)=C/C=C/C(C)=C/CO)C(C)(C)CCC1`, the outcome was “inactive”. For `O=C(N[C@@H](Cc1ccccc1)[C@@H](O)C(=O)N1C[C@@H](O)[C@@H](O)C1)c1cc2cc(Cl)ccc2[nH]1`, the AC50 was 104 µM (active). In the case of `CC(CO)OC(C)CO` (stereo not given) (tested in a mixture with another compound), the outcome is reported as “inactive”. For `CC=Cc1ccc(O)c(OC)c1`, the outcome was “inactive”. With `NCCO` the outcome was “inactive”. In the case of `CCCCCCCC=O`, the outcome is reported as “inactive”. In the case of `COc1cc(C=O)ccc1O`, the outcome is reported as “inactive”. In the case of `CCCCCCC(=O)OCC`, the outcome is reported as “inactive”. In the case of `CCCCCCCCCCCC(=O)OC`, the outcome is reported as “inactive”. With `COCCOCCOC` the outcome was “inactive”. In the case of `CCNc1cccc(C)c1`, the outcome is reported as “inactive”. In the case of `CCCCC(CC)COC(=O)CC(C(=O)OCC(CC)CCCC)S(=O)(=O)O` (stereo not given), the AC50 is reported as 103 µM (active). With `CC(=O)C(C)=CC1C(C)=CCCC1(C)C` (stereo not given) the outcome was “inactive”. With `OC[C@@H](O)[C@@H](O)[C@H](O)[C@H](O)CO` the outcome was “inactive”. With `CCCCCCCCCCO` the outcome was “inactive”. With `FC(F)(F)C(F)(F)C(F)(F)C(F)(F)C(F)(F)C(F)(F)CCI` the outcome was “inactive”. In the case of `Cc1cc(=O)[nH]c(=S)[nH]1`, the outcome is reported as “inactive”. In the case of `CCCCN(CCCC)CCCC`, the outcome is reported as “inactive”. In the case of `Cc1ccc(C(C)C)c(O)c1`, the outcome is reported as “inactive”. In the case of `CCCCCCCCCCC`, the outcome is reported as “inactive”.
